# Screening data as filed in PubChem.
# The entries come from a sample that favours hits as a whole.
# Sm TGR inh – inhibitors of Schistosoma mansoni thioredoxin glutathione reductase. purified TGR, DTNB reduction, TNB absorbance 405 nm. Potency, µM (titrated, usually from 114 µM), for inactives: at the top dose activity change, negative = inhibition, usual class: inhibitors. hit rate 3% among 360,000. AID 485364; also: potency is read from the fitted curve at half-maximal effect; % is scaled to controls: 0 for no effect and ±100 for the full control effect; nearly all actives have a fitted effect of over 60% in size
#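 Kinetic colorimetric format: TGR-catalysed, NADPH-driven DTNB reduction monitored via TNB absorbance. Enzyme dispensed at 20 nM; compound exposure 15 min at room temperature before reaction start.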
# Cycloheximide cs – affects cycloheximide protein synthesis inhibition readout, counter-screen. cell reporter, cycloheximide protein synthesis inhibition counterscreen. max response, %. hit rate 12% among 300,000; in the data active = max response mostly above about 13%, no sharp cut-off; inactive = mostly below about 14%; also: read at 38.3 µM for the half of the compounds with a filed dose; 0% is about no effect
# LmPK inhibitor – inhibitors of Leishmania mexicana pyruvate kinase; Potency, µM (highest dose often 57.5 µM), for the others: top-dose activity change, negative = inhibition, hits mostly inhibitors; hit rate 0.37% among 290,000; Q27686; purified LmPK, Kinase-Glo ATP luminescence, 1 h; AID 1721; also: potency is read from the fitted curve at half-maximal effect; % is scaled to controls: 0 for no effect and ±100 for the full control effect
#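 Purified LmPK (0.1 nM) with 0.5 mM PEP and 0.1 mM ADP in imidazole buffer pH 7.2 with MgCl2/KCl, 1 h at room temperature. ATP formed was read by luciferase luminescence and normalized to no-enzyme and uninhibited controls.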
# Giardia FBPA inh – Giardia lamblia aldolase inhibition; purified Giardia FBPA; Potency, µM (titrated, usually from 59.6 µM), inactives show at the highest dose activity, negative = inhibition, hits mostly inhibitors; hit rate 0.71% among 290,000; also: potency is read from the fitted curve at half-maximal effect; % is scaled to controls: 0 for no effect and ±100 for the full control effect; nearly all actives have a fitted effect of over 55% in size
# Target sequence (A8B2U2 whole entry, looked up): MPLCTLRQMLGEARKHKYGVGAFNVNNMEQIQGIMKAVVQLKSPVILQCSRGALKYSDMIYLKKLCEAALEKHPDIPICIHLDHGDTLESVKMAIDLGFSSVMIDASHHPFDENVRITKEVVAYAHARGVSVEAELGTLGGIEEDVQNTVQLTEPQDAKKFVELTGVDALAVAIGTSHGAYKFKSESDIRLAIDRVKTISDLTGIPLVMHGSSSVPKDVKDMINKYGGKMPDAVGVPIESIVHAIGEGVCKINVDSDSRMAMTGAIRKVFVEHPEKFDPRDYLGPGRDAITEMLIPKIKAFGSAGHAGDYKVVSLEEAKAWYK
#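 Giardia FBPA (40 nM reagent) was preincubated 10 min at RT with compound (up to 57.5 uM final), then substrate plus GAPDH/TPI/NAD/arsenate coupling system with diaphorase/resazurin was added; resorufin fluorescence (525/598 nm) was read after 20 min.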
# TbPYK inhibitor – T. brucei pyruvate kinase inhibition; Q57TT1; TbPYK enzyme, Kinase-Glo Plus ATP luminescence, 45 min; Potency, µM (top dose mostly 76.8 µM), for the others: at the top dose activity, negative = inhibition, actives largely listed as inhibitors; hit rate 0.12% among 410,000; also: potency is read from the fitted curve at half-maximal effect; % is scaled to controls: 0 for no effect and ±100 for the full control effect; nearly all actives have a fitted effect of over 50% in size
#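 Screened from lowest to highest concentration, compounds were pinned into TbPYK/substrate mixtures, and ADP (130 uM final) was added. Plates sat at room temperature for 45 min prior to Kinase-Glo Plus detection by luminescence.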
# Shiga inhibitor – Shiga toxin inhibition. Vero cells, Shiga toxin protein synthesis inhibition reporter. inhibition, % at 38.7 µM. hit rate 9.2% among 290,000; in the data active = inhibition mostly above about 28%, no sharp cut-off; inactive = mostly below about 43%; also: 0% is about no effect
# Starred values were filed as active, the others as inactive; u = inconclusive; x = no result given; + = active, no number; [ ] = dose if it differs, or a comment. Unless noted, calls follow the shape of the dose curve; as a rule, active = well fitted curve in the direction sought with a large enough effect; inconclusive = small, poorly fitted or top-dose-only effect, or another doubt; inactive = no such curve, though single readings can be large; an effect the other way counts as inactive or inconclusive.
SMILES,Sm TGR inh,Cycloheximide cs,LmPK inhibitor,Giardia FBPA inh,TbPYK inhibitor,Shiga inhibitor
CC1Cc2ccccc2N1C(=O)COC(=O)/C=C/c1ccc(F)cc1 (stereo not drawn),0.7%,x,x,x,1.6%,x
O=C(OCC(=O)c1cccs1)c1ccc(NC(=O)c2ccco2)cc1,u,59.1*,4.2%,-0.3%,-9.0%,122.6
CC(C)(C)C(=O)[C@H]1[C@H](c2ccccc2)[C@@]2(N=C(c3ccccc3)OC2=O)C2c3ccccc3C=NN21 (stereo partly drawn),-30.6%,39.8*,-0.8%,-1.4%,-3.9%,25.6
CCc1ccc(NC(=O)CN2C(=O)CCSc3ccccc32)cc1,7.1%,x,x,x,-2.2%,x
O=C(NC1CCN(Cc2ccc3ccccc3c2)CC1)c1ccccc1,0.0%,-4.1,5.1%,4.0%,4.1%,-12.2
Cn1c(SCC(=O)Nc2ccc3c(c2)OCCO3)nnc1C1CC1,-4.2%,1.4,5.1%,4.6%,-2.3%,-2.9
COc1ccccc1N1CCN(c2ccc(=O)n(CC(=O)O)n2)CC1,-0.5%,x,x,x,-0.8%,x
CC(C)CC(=O)Nc1cccc(-c2cn3ccsc3n2)c1,2.4%,31.6*,-9.7%,1.3%,-1.4%,36.4*
CC1(C)N=C(N)NC(=NCCCOc2ccc([N+](=O)[O-])cc2)N1,x,x,x,x,3.6%,x
CCc1ccc(O)c(N=Cc2cccc(C)c2O)c1,-27.2%,26.7*,-4.6%,0.8%,-5.8%,46.7
COC1CCN(C(=O)c2cc(COc3cc(C)ccc3C)on2)CC1,x,x,x,x,-10.4%,x
COc1ccc(C(=O)NNC(=O)c2snnc2C)cc1,10.2%,16.5,-3.0%,-16.2%,2.0%,42.1*
Cc1cccc(C2=N[C@@H](Cc3ccccc3)CO2)c1,x,49.0*,x,0.7%[89.2 µM],x,+
COCCn1c(N/N=C(C)/C=C/c2ccccc2)nc2c1c(=O)[nH]c(=O)n2C,25.1µM*,0.9,-4.7%,-5.1%,x,-15.0
Cc1cc(C)cc(Oc2coc3cc(OCC(=O)NC4CCCCC4)ccc3c2=O)c1,12.9%,x,x,x,0.5%,x
O=C(CCCOc1ccc(Cl)cc1Cl)NCCc1nnc2ccccn12,1.8%,14.9,4.9%,-7.6%,-0.8%,18.9*
CCC1=NN(C(=O)c2ccccc2Br)C(O)(c2ccc(Br)cc2)C1 (stereo not drawn),-2.4%,-2.7,-0.8%,12.1%,3.5%,1.9
COC(=O)C1=C(C)N(Cc2ccccc2)C(=NCC2CC2)N[C@H]1c1ccc(Br)cc1,-10.0%,-5.4,-11.8%,3.1%,x,-3.1
O=C(CSc1ccc(Cl)cc1)Nc1nnc(-c2cccc([N+](=O)[O-])c2)s1,44.7µM*,-1.6,1.4%,5.4%,-1.2%,-10.8
CCCC(C)NC(=O)c1ccc(OCc2ccc(Cl)cc2)c(OC)c1 (stereo not drawn),-6.3%,10.5,1.1%,4.6%,0.1%,17.5
NS(=O)(=O)c1ccc2nc(NC(=O)Nc3ccccc3F)sc2c1,-0.7%,49.6*,-2.9%,-2.3%,-6.9%,104.6*
CCOC(=O)CCCCCC(=O)Nc1ccc2c(c1)C(=O)N([C@H](C)CO)C[C@H](C)[C@@H](CN(C)S(C)(=O)=O)OCCCC[C@@H](C)O2,x,x,x,x,-7.6%,x
COc1ccc(-c2c(C)nn3c(N)c(-c4ccccc4)cnc23)cc1OC,39.8µM*,17.8*,12.7%,-1.3%,6.2%,88.1
COC(=O)Cc1csc(Nc2ccc(F)c(Cl)c2)n1,0.8%,20.7*,1.3%,-6.4%,0.9%,30.5
O=C(CCSc1nc(-c2ccco2)cc(C(F)(F)F)n1)N1CCCc2ccccc21,39.8µM*,5.2,2.0%,-0.5%,-18.1%,21.3
SMILES,Sm TGR inh,Cycloheximide cs,LmPK inhibitor,Giardia FBPA inh,TbPYK inhibitor,Shiga inhibitor
CCC(C)(C)NCC(=O)Nc1ccc(OC(F)(F)F)cc1,3.4%,15.5*,-13.7%,9.0%,6.5%,35.0
CC1CCN(C(=O)CSc2nc(-c3ccc(C(C)C)cc3)no2)CC1,12.1%,x,x,x,1.8%,x
COc1cc(/C=C2\NC(=S)NC2=O)ccc1OCc1cccc(C(=O)O)c1,4.8%,79.0*,-5.8%,-7.6%,-13.0%,102.5*
COc1cc(C(=O)OCC(=O)NCc2ccco2)cc(OC)c1OC,44.7µM*,-1.1,5.4%,2.1%,0.3%,-3.9
Fc1ccccc1CSc1nnc2ccc(-c3ccncc3)nn12,-1.5%,12.7,8.7%[11.5 µM],9.6%,-3.2%,6.3
C/C(CC(=O)Nc1cc(Cl)ccc1C)=N\NC(N)=O,-14.2%,-1.1,2.2%,0.6%,4.3%,1.7
O=C(Cc1c(F)cccc1Cl)OCN1C(=O)c2ccccc2C1=O,-16.5%,-0.9,-3.6%,0.9%,-9.1%,-7.8
CCc1nc2c(OCCn3cccc3)cccn2c1N(C=O)Cc1ccccc1,x,x,x,x,-6.7%,x
COc1ccc(Cl)cc1C(=O)Nc1nnc2n1CCS2,-0.8%,x,x,x,-0.9%,x
CC(C)=CCC[C@](C)(O[C@@H]1O[C@H](CO)[C@@H](O)[C@H](O)[C@H]1O)[C@H]1CC[C@]2(C)[C@@H]1[C@H](O)C[C@@H]1[C@@]3(C)CC[C@H](O[C@@H]4O[C@H](CO)[C@@H](O)[C@H](O)[C@H]4O[C@@H]4O[C@H](CO)[C@@H](O)[C@H](O)[C@H]4O)C(C)(C)[C@@H]3[C@@H](O)C[C@]12C,x,-2.7,x,6.2%,x,-4.0
O=[N+]([O-])c1ccc(N2CCN(c3ccccc3)CC2)cc1,18.3%,1.7,-1.6%,11.7%,3.7%,-7.9
Cc1cc(C)c2c(CC(=O)Nc3nnc(C(C)C)s3)coc2c1,-2.3%,x,x,x,1.5%,x
Cc1ccc(-c2noc(CCC(=O)NCc3ccco3)n2)cc1,u,16.6,8.2%,-1.0%,-2.5%,31.7
CCn1nc(C)cc1C(=O)Sc1cccc(Br)c1,5.62µM*,-2.9,-2.1%,-1.5%,-1.4%,-3.6
O=C(O)c1cccc(Nc2c([N+](=O)[O-])c(=O)oc3ccccc23)c1,-1.1%,73.4*,2.6%,u,12.1%,124.9*
Cc1c(N=C2NC(=O)/C(=C/c3ccc(O)cc3)S2)c(=O)n(-c2ccccc2)n1C,-1.0%,3.8,0.4%,1.5%,-4.8%,45.2
COc1ccc(NC(=O)CCc2c(C)nn(-c3ccc(N4CCOCC4)nn3)c2C)cc1,-8.0%,19.5,-1.4%,-9.4%,0.0%,37.8
CC(/C=C/C=C/c1ccccc1)=N/NC(=O)C(O)c1ccccc1 (stereo not drawn),u,10.8,1.7%,0.1%,-25.1%,36.5
Cc1ccc(CSc2cc(C)[nH]c(=O)n2)cc1,-2.0%,16.1,-9.3%,x,-1.5%,25.5*
O=C(OCC(=O)c1c[nH]c2ccccc12)C1=COCCO1,1.8%,37.5*,0.6%,0.5%,-11.0%,74.4*
COc1ccc(C(=O)c2nc3c(n2O)CCCCC3)cc1,1.0%,48.1*,-5.1%,u,-5.8%,24.7
COc1cc(OC)c(OC)cc1/C=C/c1cc(C(=O)O)c2ccccc2n1,-11.1%,10.7,1.6%,-16.9%,-6.5%,-7.6
Cc1ccc(CCNC(=O)CCS(=O)(=O)c2cc3c(cc2Cl)NC(=O)CO3)cc1,2.3%,x,x,x,1.3%,x
CN1CCN(c2ccc(NC(=S)NC(=O)/C=C/c3ccco3)cc2)CC1,50.1µM*,44.4*,2.4%,-22.2%,-1.5%,105.6*
COc1ccc(CNc2cccnc2)c(OC)c1OC,x,x,x,x,1.0%,x
